# Hits are enriched below; roughly 32% of the tested compounds scored in any of these assays.
# PostGolgi ctrl: inhibits growth of the yeast control strain. actives 5% (n = 98,000). inhibition, % at 10 µM. efflux-deficient yeast background strain, growth absorbance A615, 16 h. AID 738
# CYP2C9 inh: blocks human cytochrome P450 2C9 | CYP2C9 Supersomes, luciferin-H conversion, luminescence | inhibition, % at 5 µM | actives 20% (n = 96,000) | AID 777;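 active means blocking of liver enzyme CYP2C9 beyond about 50% at 5 µM, limit read from the data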
# CYP2C9 act: CYP2C9 (human) activation | actives 1.4% (n = 96,000) | activation factor at 5 µM | recombinant CYP2C9, luciferin-H conversion, luminescence; stronger effect = higher value; factor 1 = untreated enzyme, 0 = blocked | AID 1024;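 active means activation factor of 2 or more for CYP2C9 at a 5 µM dose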;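 further: 0 = sulfaphenazole-blocked wells and 1 = vehicle-only wells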
# PostGolgi yeast: growth inhibition of a yeast mutant, post-Golgi transport screen | post-Golgi transport phenotypic cell assay | inhibition, % at 10 µM | actives 0.9% (n = 98,000);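 further: yeast cells grown in 1536-well plates; yeast grown about 18 h at 30C before absorbance read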
# CYP2C19 act: increases human CYP2C19 enzyme activity. 96,000 tested, under 10 active. P33261. recombinant CYP2C19, luciferin-H EGE luminescence; stronger effect = higher value; 0 = fully inhibited enzyme, 1 = untreated enzyme. AID 1025. activation factor at 5 µM;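 active means activation factor of at least 2 at 5 µM in the primary screen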;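 further: 0 = wells with 2.5 mM tranylcypromine and 1 = vehicle-only wells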
# Target sequence (P33261 whole entry, looked up): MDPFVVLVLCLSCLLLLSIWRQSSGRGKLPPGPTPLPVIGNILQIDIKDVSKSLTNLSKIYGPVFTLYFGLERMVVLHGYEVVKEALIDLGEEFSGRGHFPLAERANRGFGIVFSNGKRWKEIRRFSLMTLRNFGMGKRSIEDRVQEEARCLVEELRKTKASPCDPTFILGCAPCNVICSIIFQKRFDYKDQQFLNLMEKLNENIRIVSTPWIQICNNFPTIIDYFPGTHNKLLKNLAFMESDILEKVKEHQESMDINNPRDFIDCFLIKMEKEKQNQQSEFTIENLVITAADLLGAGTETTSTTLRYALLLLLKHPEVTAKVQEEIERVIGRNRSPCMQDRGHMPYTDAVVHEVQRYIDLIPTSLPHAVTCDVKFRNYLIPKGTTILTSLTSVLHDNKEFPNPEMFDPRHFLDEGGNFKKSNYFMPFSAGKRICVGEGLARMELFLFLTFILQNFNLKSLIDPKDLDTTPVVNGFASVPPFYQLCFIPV
# CYP2C19 inhib: human CYP2C19 inhibition. inhibition, % at 5 µM. AID 778. actives 21% (n = 96,000). CYP2C19 Supersomes, luciferin-H EGE luminescence, 30 min;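 active means CYP2C19 inhibition above a set limit at 5 µM in the primary screen, cut at about 50% in these data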;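 further: plate controls were negative control wells for no effect and 2.5 mM tranylcypromine positive control for full effect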
# * marks the source's active call; other numbers are inactive results; . = no result shown. Unless noted, no stated cut-off is given here; in the data, active means inhibition above about 30%; inactive means the rest.
SMILES,PostGolgi ctrl,CYP2C9 inh,CYP2C9 act,PostGolgi yeast,CYP2C19 act,CYP2C19 inhib
Cc1nn(C)c(=O)n1-c1ccc(OCc2ccccc2)cc1,2,33,0.7,10,0.4,56*
Cc1nc2nc[nH]n2c(=O)c1CCC(C)C,11,25,0.8,0,0.9,10
CCOC(=O)c1ccc(COC(=O)c2ccc3c(c2)-c2ccccc2C3=O)cc1,-5,-2,1,-4,0.8,18
Cc1cccc(-c2noc(Cc3ccccc3)n2)c1,4,1,1,-1,1,-1
COCCn1c(SCc2ccc(C(=O)OC)o2)nc2cc(Cl)ccc2c1=O,25,93*,0.1,-12,0.1,94*
Cc1ccc(-c2nc3ccccc3c(C(=O)NCc3cccs3)c2C)cc1,19,95*,0.1,-3,0.1,87*
N#CC1(c2ccccc2)CCCN1C(=O)c1ccc(Br)o1 (stereo unspecified),11,17,0.8,6,0.7,29
CC1CCCCN1S(=O)(=O)c1ccc(NC(=O)CSc2nnnn2C)cc1 (stereo unspecified),5,28,0.7,-2,1,4
CCN(CC)CCCN1C(=O)C(=O)/C(=C(/O)c2ccccc2)C1c1cc(OC)ccc1OC (stereo unspecified),.,1,1,.,1,1
CN/S(=N/S(=O)(=O)c1ccccc1)c1ccc(C)cc1 (stereo unspecified),12,26,0.7,2,0.2,76*
Cc1ccc(C(=O)Nc2cccnc2)cc1S(=O)(=O)N1CCOCC1,8,36,0.6,-8,0.5,47
CCOC(=O)c1cc2sc(C)cc2n1CC(=O)N1CCc2ccccc21,5,10,0.9,-2,0.9,13
CCCc1cc(NCC2CCCO2)n2c(nc3ccccc32)c1C#N (stereo unspecified),10,60*,0.4,-1,1,2
Cc1c(Cl)c([N+](=O)[O-])nn1CC(=O)NC1CCCCC1,5,13,0.9,1,0.8,21
C=C(C)C1CCC(C)=C1CC(C)(C)/C=N\n1cnnc1 (stereo unspecified),-1,63*,0.4,7,0.1,86*
Cc1cccc(NC(=O)CN(C)S(=O)(=O)c2ccc(Br)cc2)n1,4,7,0.9,1,0,96*
CCn1c(SCC(=O)Nc2nc(-c3ccc(C)cc3)cs2)nnc1-c1ccccc1,-1,85*,0.2,-4,0.6,42
O=S(=O)(Nc1ccccc1)c1ccc(Oc2ncc(C(F)(F)F)cc2Cl)cc1,59*,21,0.8,12,0.9,7
CC(=O)c1ccc(-n2nncc2C(C)(C)C)cc1,33*,-12,1.1,-9,0.8,24
C[C@@]12CC(=O)NC1N(C(=O)c1cccc(C(F)(F)F)c1)C(c1ccccc1O)C2 (stereo partly specified),-7,69*,0.3,2,0.4,56*
CC1CCCCN1C(=O)CSc1nc2ccccc2n1CC(=O)N1CCc2ccccc21 (stereo unspecified),3,99*,0,-1,0.2,82*
CCCC(=O)Nc1nnc(COC)s1,-2,18,0.8,-6,1,-4
COc1cc(OC)cc(C(=O)Nc2ccccc2N2CCOCC2)c1,0,41,0.6,4,0.6,40
COC(=O)CN1C(c2ccccc2)=Nc2ccc(Cl)cc2C1c1ccccc1 (stereo unspecified),30*,20,0.8,8,0.7,25
CCN(CC(=O)NCc1ccc(F)cc1)Cc1nc2cc(Cl)ccc2c(=O)[nH]1,12,60*,0.4,-12,0.6,41
SMILES,PostGolgi ctrl,CYP2C9 inh,CYP2C9 act,PostGolgi yeast,CYP2C19 act,CYP2C19 inhib
CCN(CC)S(=O)(=O)c1cccc(C(=O)OCC(=O)c2ccc3c(c2)NC(=O)CO3)c1,-7,31,0.7,-9,0.6,43
CCOC(=O)COc1ccc(Br)cc1C1NC(=O)NC(C)=C1C(=O)NCc1ccccc1 (stereo unspecified),7,83*,0.2,-16,1,0
CN(CC(=O)Nc1ccccc1Br)Cc1nc2ccccc2c(=O)[nH]1,22,81*,0.2,8,0.2,83*
CC(=O)C1=C(C)Nc2cc(C(F)(F)F)ccc2S1,27,36,0.6,-1,0.4,60*
Cc1cc(C(C)(C)C)oc1C(=O)N(CC(=O)NC1CCCC1)c1c(C)cccc1C,18,33,0.7,-10,0.6,42
Cc1ccc(-c2nnc(Sc3nc4ccccc4o3)c3ccccc23)cc1,64*,.,.,-22,.,.
CCOC(=O)C1=C(C)NC(=O)NC1C1CC=CCC1 (stereo unspecified),7,20,0.8,-4,0.5,52*
O=C1CC(c2cc(Br)ccc2F)c2cc3c(cc2N1)CCC3 (stereo unspecified),35*,20,0.8,2,1.1,-8
CC1CCCCC1NC(=O)COC(=O)c1ccc(S(=O)(=O)N2CCOCC2)cc1 (stereo unspecified),7,4,1,-1,1,-1
COc1ccc(S(=O)(=O)Nc2cc(OC)c(NC(=O)c3ccco3)cc2OC)cc1,7,94*,0.1,-13,0.4,57*
Cc1cccc(C(=O)NC2CCN(C(=O)N3CCOCC3)CC2)c1,5,-12,1.1,4,1.1,-10
COc1ccc(-n2c(COc3ccccc3)nnc2SCc2ccc(C#N)cc2)cc1,16,93*,0.1,2,0,96*
CSC1=C(C#N)C(c2cccc(Br)c2)CC(=O)N1 (stereo unspecified),19,.,.,2,.,.
CCOC(=O)c1[nH]c2ccccc2c1NC(=O)NC1CCCCC1,3,55*,0.4,-4,0.9,13
COc1ccc(C(=O)NCc2cn3ccsc3n2)cc1OC,3,-14,1.1,-3,1.1,-13
S=c1[nH]nc(C2CCCCC2)n1/N=C/c1cccs1,22,11,0.9,2,0.8,20
c1ccc2c(c1)nc(N1CCN(C3CCCCC3)CC1)c1nnnn12,-6,8,0.9,7,0.5,48
O=C(NCc1ccc(F)cc1)C(c1cccs1)N(C(=O)c1csnn1)C1CC1 (stereo unspecified),-2,-14,1.1,12,0.8,23
